# Laboratory results reported in PubChem BioAssay AID1345085 (National Center for Advancing Translational Sciences (NCATS), 2018).
# Records with an inconclusive call do not appear. Active and inactive are the calls of the source. The call rests on the fitted dose curve; in most records, active means well fitted cell-killing curve with a large enough effect; inconclusive means small, poorly fitted or top-dose-only effect, or effect the other way; inactive means no such curve, though single readings can be large or run the other way.
# System: PA-1
# Test: Confirmatory qHTS for gynecologic anti-cancer compounds from libraries of approved drugs and bioactive compounds; further: nearly all actives have a fitted effect of over 55% in size
# Details: gynecologic cancer cell panel viability, ATPlite luminescence, 48 h; series mostly up to 57.6 µM
# Method in brief: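 Seeding 1,000 cells per well preceded overnight (16 h) attachment, after which 48 h drug treatment across 57.5 uM–0.977 nM (11 points) was applied. Remaining cellular ATP, detected by ATPlite luminescence, defined IC50.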
# Potency means the concentration at half of the fitted maximal effect.
row,Structure (SMILES),Potency
1,CC(C)Oc1ccc(C(=O)NC(CNC(=O)CN(C)C)Cc2ccc(-c3cn4cccc(C(C)O)c4n3)cc2)cc1Cl (centres undefined),0.243 µM (active)
2,NC(=O)c1ccc2nc(-c3ccc(Oc4ccc(Cl)cc4)cc3)[nH]c2c1,6.85 µM (active)
3,Cc1ccc(C(=O)Nc2cccc(C(F)(F)F)c2)cc1-c1ccc2nc(NCCN3CCOCC3)ncc2c1,17.2 µM (active)
4,Cc1nc(NC(=O)N2CCCC2C(N)=O)sc1-c1ccnc(C(C)(C)C(F)(F)F)c1 (centres undefined),27.3 µM (active)
5,CN1CCN(c2ccc(OC(F)(F)F)c(Nc3ncc4c(n3)-c3c(c(C(N)=O)nn3CCO)CC4)c2)CC1,0.153 µM (active)
6,CCN(CC)CCNC(=O)c1c(C)[nH]c(/C=C2\C(=O)Nc3ccc(F)cc32)c1C,8.91 µM (active)
7,CC(=O)OC12COC1CC(O)C1(C)C(=O)C(O)C3=C(C)C(OC(=O)C(O)C(NC(=O)OC(C)(C)C)c4ccccc4)CC(O)(C(OC(=O)c4ccccc4)C21)C3(C)C (centres undefined),0.0077 µM (active)
8,COc1ccc2c(c1)c(CC(=O)O)c(C)n2C(=O)c1ccc(Cl)cc1,27.3 µM (active)
9,CC1=C(CO)C(=O)O[C@@H]([C@@H](C)[C@H]2CC[C@H]3[C@@H]4C[C@H]5O[C@]56[C@@H](O)C=CC(=O)[C@]6(C)[C@H]4CC[C@]23C)C1,1.68 µM (active)
10,O=C1Cc2cc(CCN3CCN(c4nsc5ccccc45)CC3)c(Cl)cc2N1,24.3 µM (active)
11,Cc1ccc(C(=O)Nc2ccc(CN3CCN(C)CC3)c(C(F)(F)F)c2)cc1C#Cc1cnc2cccnn12,6.85 µM (active)
12,CC[C@@]1(O)C(=O)OCc2c1cc1n(c2=O)Cc2c-1nc1ccccc1c2/C=N/OC(C)(C)C,0.0273 µM (active)
13,CN(C)c1ccc(-c2nc3ncc(Cl)c(N4CCN(CC(=O)Nc5nccs5)CC4)c3[nH]2)cc1,3.35 µM (active)
14,NCCOc1cc(C(=O)Nc2cc(OCCN)c3ccccc3n2)nc(C(=O)Nc2cc(OCCN)c3ccccc3n2)c1,19.3 µM (active)
15,Cc1cnc(Nc2ccc(F)cc2Cl)nc1-c1c[nH]c(C(=O)NC(CO)c2cccc(Cl)c2)c1 (centres undefined),24.3 µM (active)
16,O=c1[nH]c(=O)n([C@H]2C[C@H](O)[C@@H](CO)O2)cc1F,0.109 µM (active)
17,CN(c1nccc(=O)[nH]1)C1CCN(c2nc3ccccc3n2Cc2ccc(F)cc2)CC1,inactive

row,Structure (SMILES),Potency
1,CN(C)C1CCN(C(=O)c2ccc(NC(=O)Nc3nc(N4CCOCC4)nc(N4CCOCC4)n3)cc2)CC1,1.09 µM (active)
2,COc1ccc(OC)c(-c2nnc3ccc(-c4ccc(OC)c(O[C@@H]5CCOC5)c4)nn23)c1,5.44 µM (active)
3,Cn1cc(-c2ccc3ncc(Cc4ccc5ncccc5c4)n3n2)cn1,inactive
4,CCCCc1nc2cc(/C=C/C(=O)NO)ccc2n1CCN(CC)CC,0.385 µM (active)
5,CCOc1cc2ncc(C#N)c(Nc3ccc(F)c(Cl)c3)c2cc1NC(=O)/C=C/CN(C)C,17.2 µM (active)
6,CCC1C(=O)N(C)c2cnc(Nc3ccc(C(=O)NC4CCN(C)CC4)cc3OC)nc2N1C1CCCC1 (centres undefined),0.0432 µM (active)
7,COc1cc2c(Oc3ccc(-c4cnc(Nc5ccc(F)cc5)n(C)c4=O)cc3F)ccnc2cc1OCCCN1CCOCC1,21.7 µM (active)
8,O=c1[nH]c(=O)n([C@H]2C[C@H](O)[C@@H](CO)O2)cc1Br,inactive
9,C=CC(=O)Nc1cc2c(Nc3ccc(F)c(Cl)c3)ncnc2cc1OCCCN1CCOCC1,30.6 µM (active)
10,NS(=O)(=O)c1ccc(Nc2nc(OCC3CCCCC3)c3[nH]cnc3n2)cc1,inactive
11,CO[C@@]12[C@H](COC(N)=O)C3=C(C(=O)C(C)=C(N)C3=O)N1C[C@@H]1N[C@@H]12,inactive
12,O=C1NC(=O)C(c2cnc3ccccn23)=C1c1cn2c3c(cccc13)CN(C(=O)N1CCOCC1)CC2,10.9 µM (active)
13,Cc1cc(SCc2sc(-c3ccc(C(F)(F)F)cc3)nc2C)ccc1OCC(=O)O,inactive
14,Cc1nc(N)sc1-c1ccnc(Nc2ccc(N3CCOCC3)cc2)n1,4.32 µM (active)
15,CCn1c(-c2nonc2N)nc2c(C#CC(C)(C)O)ncc(OCC3CCCNC3)c21 (centres undefined),7.69 µM (active)
16,Cc1nc(Nc2n[nH]c3c2CN(C(=O)NC(CN(C)C)c2ccccc2)C3(C)C)c2sccc2n1 (centres undefined),0.0243 µM (active)
17,O=C(CCCCCCNC(=O)c1cnc(N(c2ccccc2)c2ccccc2)nc1)NO,3.06 µM (active)
